Dicer inh – blocks human Dicer maturation of pre-miR-21; Q9UPY3; cat-ELCCA pre-miR-21 Dicer processing, chemiluminescence; hits give high values; z-score at 25 µM; actives 6% (n = 47,000); AID 1347074; in the data active = z-score above about 3, passing the limit was not always enough;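 note: plate controls were vehicle for no effect and no enzyme for full effect; higher signal means more uncleaved substrate so more Dicer inhibition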
The depositor's hits bear a star. Many of the other results were omitted from the sample, so hits are more common in it than they were.

SMILES	Dicer inh
FC(F)(F)C1=CC(c2ccccc2)=NCCN1	3.08*
CCOc1ccc(C2C(C(=O)OC(C)C)=C(C)NC3=C2C(=O)CC(c2ccc(OC)cc2)C3)cc1 (centres undefined)	0.91
COCc1cc(=O)[nH]c(SCC2CC2)n1	-0.01
CCOC(=O)N1CCN(CC(O)COc2cc(C)cc(C)c2)CC1 (centres undefined)	2.63
O=C(O)CCSc1nnc2sc3ccccc3n12	0.75
CC(C)n1c(NCCO)nc2ccccc21	-0.94
CC(=O)CSc1nnc(-c2ccccc2)n1-c1ccccc1	-1.3
NNC(=O)CNC(=O)c1ccc(Br)cc1	4.75*
O=C1C2CC=CCC2C(=O)N1c1ccc(Cl)cc1O (centres undefined)	-0.32
O=C(NCc1ccc2c(c1)OCO2)N1CCOCC1	-1.48
CN(C)CC1COc2ccccc2C1=O (centres undefined)	-2.89
FC(F)(F)c1cc(-c2cccs2)nc2cc(-c3ccco3)nn12	3.54*
Cc1cc2nccc(-c3ccc(Cl)cc3)n2n1	1.39
CCOC(=O)c1c(CN(CC)CC)oc2ccc(OC)cc12	0.26
CC(=O)Nc1cc(N2CCOCC2)c(F)cc1[N+](=O)[O-]	-1.27
CCOC(=O)NC(=O)/C(C#N)=C/c1ccc(N(C)C)cc1	3.41*
Nc1nc(Nc2ccccc2)nc(NCc2ccccc2)c1[N+](=O)[O-]	2.43
COc1cccc(N2C(=O)CC(Nc3ccc(N4CCOCC4)cc3)C2=O)c1 (centres undefined)	0.93
CCn1c(-c2cc(-c3ccccc3)sc2N)n[nH]c1=S	2.62
COc1ccc(OC)c(CNc2nc3ccccc3n2CCN2CCOCC2)c1	5.07*
CCn1c[n+](CC(O)COc2cccc(OC)c2)c2cc(C)c(C)cc21 (centres undefined)	0.7
Cc1noc(/C=C/c2cc(Cl)cc(Cl)c2)c1[N+](=O)[O-]	-1.56
O=C1CC(Nc2ccc3c(c2)OCO3)C(=O)N1c1ccccc1 (centres undefined)	0.09
CCc1c(O)nc(SCc2ccc(F)cc2)[nH]c1=O	-1.66
CCC(C)Nc1nc2c(cc1C#N)COC(C)(C)C2 (centres undefined)	-2.3
SMILES	Dicer inh
O=c1[nH]c2c(cnn2-c2ccccc2)c(=O)n1-c1ccc(Cl)c(Cl)c1	2.33
CCCCCc1c(C)[nH]c2[nH]n(-c3ccccc3)c(=O)c2c1=O	-1.3
COC(=O)C1=C(C)NC2=C(C(=O)c3ccccc32)C1c1ccccc1Cl (centres undefined)	-1.01
CCc1cc2c(=O)c(-c3nc4ccccc4n3C)coc2cc1OC(C)=O	1.19
COc1ccccc1-n1cnc2cc(NCc3ccco3)ccc21	6.55*
COCc1nc(SC)[nH]c(=O)c1C	0.85
O=C(N/N=C/c1c(Cl)cccc1Cl)c1csnc1-c1c(Cl)cccc1Cl	0.26
C[C@]12CC[C@@H](O)CC1CCC1C2CC[C@](C)(C(=O)O)C1/C=C1/Nc2ccccc2C1=O (some centres undefined)	1.48
CCCc1c(C)nc2ccc(OC)cc2c1SCCC(=O)O	3.51*
COc1cc(C2Oc3c(OC)cccc3C3CC(c4ccccc4O)=NN32)ccc1O (centres undefined)	2.64
CN(C(=O)CCCN1C(=O)c2cccc3cccc(c23)C1=O)c1ccccc1	-0.03
Cc1nc(COc2ccc(C(C)(C)C)cc2)ncc1S(=O)(=O)c1ccc(Cl)cc1	0.41
Cc1ccc(S(=O)(=O)Nc2cc(Cl)c3oc(=O)sc3c2)c(C)c1	11.9*
CC(=O)/C(=C\N(C)C)Sc1ccc(C)cc1	-0.62
O=C(CN1C(=O)c2cccc3cccc(c23)C1=O)N1CCOCC1	0.47
COCSc1ccc(C(=O)OCC(=O)c2ccc(Br)cc2)cc1	-0.3
O=C1C2ON(c3ccccc3)C(c3ccc(F)cc3)C2C(=O)N1Cc1ccccc1 (centres undefined)	0.11
NC(=O)NC(=O)Nc1ccccc1Cl	6.03*
CC1OCN(c2ccc(OC(F)(F)F)cc2)Cn2c1nc1ccccc12 (centres undefined)	1.58
CC(=O)Oc1ccc(N2C(=O)C3C4C=CC(O4)C3C2=O)cc1 (centres undefined)	1.85
Cc1nn(-c2ccccc2)c(-c2ccccc2[N+](=O)[O-])c1C(=O)O	0.72
CCCCCOc1ccc(C2(c3ccccc3)NC(=O)NC2=O)cc1 (centres undefined)	-0.06
COc1cc(OC)cc(-c2nc(-c3cc4cc(OC)ccc4[nH]c3=O)no2)c1	-1.13
CC(=O)Oc1cn(C(C)=O)c2ccccc12	-1.35
Nc1ccc(-c2nc3ccccc3[nH]2)cc1	-0.71
SMILES	Dicer inh
O=C1OC(c2ccccc2)=N/C1=C\c1cccc([N+](=O)[O-])c1	1.74
COc1ccc(N2C(=O)C3CC=CC(C)C3C2=O)cc1 (centres undefined)	5.47*
CCOc1cccc(=O)c2c(C)n(-c3ccc4c(c3)OCO4)c(C)c12	-1.04
CCOC(=O)C1=C(C)NC2=C(C(=O)CC(c3ccccc3)C2)C1c1cccc(O)c1 (centres undefined)	1.18
Oc1ccc(Cl)cc1C1=NN2C(C1)c1ccccc1OC2c1ccsc1 (centres undefined)	6.74*
CCOc1ccc(C2C(C(=O)OC(C)C)=C(C)NC3=C2C(=O)CC(c2ccccc2)C3)cc1 (centres undefined)	2.31
CC(=O)/C(C=Nc1cc(C)on1)=C(\C)O	-1.04
Cn1c(=O)c2c(nc(Cl)n2Cc2ccccc2)n(C)c1=O	-3.91

Source: PubChem BioAssay
